# ELG1 repair inh: blocks ELG1-dependent DNA repair in HEK293T cells. HEK293T ELG1-luciferase reporter, luminescence, 16 h; DNA damage induced by 5-fluorouridine. Potency, µM (doses to about 46.1 µM), most hits filed as inhibitors. hit rate 2.3% among 330,000; also: nearly all actives have a fitted effect of over 55% in size
#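 Step one: seed 2,000 cells per well. Step two: pin-transfer compound or DMSO alongside 5-fluorouridine. Step three: incubate 16 hr, 37 °C, 5% CO2. Step four: add ONE-Glo, wait 30 min, read luminescence.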
# MCF10A rereplic: inducers of DNA re-replication in MCF 10A breast cells; Potency, µM (top dose mostly 46.1 µM), most hits filed as activators; MCF 10A DNA re-replication, Hoechst nuclear intensity, 48 h; hit rate 2.9% among 350,000; also: nearly all actives have a fitted effect of over 50% in size
# SW480 rereplic: inducers of DNA re-replication in SW480 colon cancer cells; SW480 DNA re-replication, Hoechst DNA content imaging, 48 h; Potency, µM (highest dose often 46.1 µM), most hits filed as activators; hit rate 1.8% among 340,000; also: nearly all actives have a fitted effect of over 55% in size
#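 Image-based DNA-content assay: after two days of treatment, nuclei were labelled with the DNA dye Hoechst and imaged, and hits were compounds raising the count of nuclei showing high fluorescence intensity.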
# RORgamma inh: ROR gamma (mouse) transcription inhibition; P51450; Drosophila S2 Gal4-RORgamma UAS-luciferase reporter, 20 h; Potency, µM (series often up to 53.6 µM), usual class: inhibitors; hit rate 5.4% among 310,000; AID 2551; also: nearly all actives have a fitted effect of over 60% in size
# Target sequence (P51450 whole entry, looked up, the tested form may be a part): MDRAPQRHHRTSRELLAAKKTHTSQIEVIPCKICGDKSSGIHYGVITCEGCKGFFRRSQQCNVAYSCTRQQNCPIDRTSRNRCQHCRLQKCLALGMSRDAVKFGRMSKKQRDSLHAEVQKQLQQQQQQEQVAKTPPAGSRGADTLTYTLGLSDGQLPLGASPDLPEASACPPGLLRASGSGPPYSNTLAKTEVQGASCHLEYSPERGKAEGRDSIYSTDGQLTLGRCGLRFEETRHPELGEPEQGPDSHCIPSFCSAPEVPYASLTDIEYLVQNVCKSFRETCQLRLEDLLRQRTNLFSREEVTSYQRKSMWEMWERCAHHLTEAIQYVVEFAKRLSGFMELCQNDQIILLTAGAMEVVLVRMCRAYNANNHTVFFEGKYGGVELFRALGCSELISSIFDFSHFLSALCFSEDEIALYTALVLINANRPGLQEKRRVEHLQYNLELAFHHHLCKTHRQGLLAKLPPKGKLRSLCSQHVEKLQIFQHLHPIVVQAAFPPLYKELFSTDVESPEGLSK
#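 Stably transfected Drosophila Schneider cells are the test system, with ROR gamma fused to Gal4 and luciferase under UAS control; luminescence is read after 20 hr of 700 uM copper sulfate induction at ambient temperature.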
# VP16 counter: counter-screen for ROR gamma inhibitors: Gal4-VP16 reporter. Drosophila S2 Gal4-VP16 UAS-luciferase, luminescence, 20 h. Potency, µM (top dose mostly 53.6 µM), usual class: inhibitors. hit rate 3.5% among 310,000. AID 2546;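 also: Gal4-VP16 expression switched on by copper sulfate through the metallothionein promoter; nearly all actives have a fitted effect of over 50% in size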
# Numbers stand for hits; . = inactive; ? = inconclusive; / = no result given; ! = not active in a repeat; [ ] = another dose, or the depositor's remark. A selection: hits, their analogues and other compounds. The true share with any hit is near 10%. Calls follow the shape of the dose curve; as a rule, active = well fitted curve in the direction sought with a large enough effect; inconclusive = small, poorly fitted or top-dose-only effect, or another doubt; inactive = no such curve, though single readings can be large; an effect the other way counts as inactive or inconclusive.
SMILES,ELG1 repair inh,MCF10A rereplic,SW480 rereplic,RORgamma inh,VP16 counter
CC1=CC(C)C(/C=N/N=C(N)N)C(C)C1 (stereo unspecified),5.8µM,?,?,.,.
CC(=O)C(Sc1nc(N2CCOCC2)nc(N2CCOCC2)n1)C(=O)Nc1ccccc1 (stereo unspecified),.,.,.,0.89µM,?
O=C(N/N=C/c1ccc(O)cc1)c1ccc(NC(=O)c2ccccc2Br)cc1,?,?,?,.,.
CCCc1nc2ccc(NC(=O)c3cccs3)cc2c(=O)n1Cc1ccc(Cl)cc1,16µM,.,.,?,.
O=c1c2cc(N3CCOCC3)ccc2[nH]c(=S)n1Cc1ccco1,.,?,?,14.1µM,?
C=CCNc1nc(-c2ccc(OC)cc2OC)cs1,?,.,.,.,18µM
CC(C)N1C(=O)C(Cc2nc3ccccc3c(=O)n2-c2ccccc2)c2ccccc21 (stereo unspecified),.,.,.,.,.
Cc1ccc(-c2nnc(N3CCN(c4ccccn4)CC3)c3ccccc23)cc1,16µM,?,.,.[0.365 µM],/
C=CCN(CC=C)Cc1c(C)[nH]c2c(C)c(C)ccc2c1=O,.,.,.,?,13µM
COc1cc(NC(=O)C2CC(c3cccc(OC)c3OC)=NO2)cc(OC)c1OC (stereo unspecified),12µM,16µM,?,?,?
C[C@H](NC(=O)c1nc[nH]c1C(=O)N[C@@H](Cc1ccccc1)C(=O)OC(C)(C)C)C(=O)OC(C)(C)C,?,?,.,11µM,?
O=C(NC1C2CC3CC(C2)CC1C3)C1CCCCC1 (stereo unspecified),.,.,.,.,.
Cc1cccc(NS(=O)(=O)c2cc3c(cc2C)NC(=O)CO3)c1,.,.,.,.,.
Cc1cc(-c2ccc(C(C)C)c(S(=O)(=O)Nc3cc(C)on3)c2)on1,?,.,.,.,.
CCn1c(C)cc(O)cc1=O,.,.,.,.,.
CC(=O)N/C(=C\c1ccccc1)C(=O)OCc1cccc(S(=O)(=O)N(C)C)c1,7.3µM,.,.,.,.
Cc1ccc(S(=O)(=O)N2CCOCC2)cc1C(=O)N(Cc1nnc(-c2ccccc2Cl)o1)C1CC1,10µM,.,.,.,.
COc1ccc(Nc2ncnc3scc(-c4ccc(OC)cc4)c23)cc1,12µM,5.2µM,15µM,.,.
Cc1cccc(OC(C)C(=O)Nc2nccs2)c1 (stereo unspecified),.,.,?,.,.
Cc1noc(C)c1S(=O)(=O)Nc1ccc2c(c1)C(=O)N([C@H](C)CO)C[C@H](C)[C@@H](CN(C)S(=O)(=O)c1ccc(F)cc1)O2,.,.,.,/,/
CCNC(=S)N/N=C/c1cc(C)n(-c2ccc(Cl)cc2)c1C,?,?,.,1.4µM,5µM
Cn1c(CCc2ccccc2)n[nH]c1=S,.,.,.,13µM,.
Cc1ccc(S(=O)(=O)CCC(=O)OCC(=O)N2CCN(c3ccccc3)CC2)cc1,.,.,.,/,/
CC(C)Cn1c(C23CC4CC(CC(C4)C2)C3)n[nH]c1=S,.,?,.,3.2µM,3.2µM
CCCCC(=O)NC(c1ccccc1OC)c1ccc2cccnc2c1O (stereo unspecified),?,.,0.731µM,5.62µM,4.47µM
SMILES,ELG1 repair inh,MCF10A rereplic,SW480 rereplic,RORgamma inh,VP16 counter
COC(=O)c1cc(-c2ccc(S(=O)(=O)N3CCCC(C)C3)cc2)c(C(F)(F)F)s1 (stereo unspecified),?,.,.,.,.
COCCCNc1oc(/C=C/c2ccccc2)nc1C#N,?,16.4µM,7.94µM,.,.
O=C(NCc1ccccn1)C(=O)Nc1nc(-c2ccccc2)cs1,?,.,.,10µM,?
COC(=O)c1ccc(C(NC(=O)OCc2ccccc2)/C(=C/[C@@H](C)C(=O)NCc2ccncc2)c2cccnc2)cc1 (stereo partly specified),/,/,/,.,.
CCCCNc1c(-c2ccc(OC)c(SC(C)CC)c2)nc2ccc(C)cn12 (stereo unspecified),7.3µM,?,.[9.22 µM],/,/
CCOc1cc(NC(=S)NCC2CCCO2)c(OCC)cc1NC(=O)c1ccccc1C (stereo unspecified),.,.[0.0737 µM],.,10µM,?
CCOc1ccc(NC(=O)CN2CCN(CC(=O)Nc3ccc(OC)cc3OC)CC2)cc1,?,?,.,.,.
O=C(Nc1nccs1)c1cc(N2CCOCC2)nc2ccccc12,18µM,.,.,?,.
CSc1ccccc1NC(=S)N/N=C/c1cccn1Cc1cccc(C)c1,?,.,?,0.891µM,5.01µM
NC(N)=N/N=C/c1ccc(OS(=O)(=O)c2ccccc2)cc1,?,18µM,5.8µM,?,.
Cc1ccc(-n2c(COc3cccc(C)c3)n[nH]c2=S)cc1,.,.,.,?,?
O=C(COC(=O)CC1CC2CCC1C2)Nc1cc([N+](=O)[O-])ccc1F (stereo unspecified),.,.,?,.,.
Cn1c(=S)[nH]c2scc(-c3cccs3)c2c1=O,?,?,.,0.79µM,5µM
COc1ccc2c(c1)O/C(=C\c1ccco1)C2=O,?,?,.,.,.
Nc1nc(N2CCN(c3ccccn3)CC2)nc2ccccc12,?,.,.,.,.
CCOC(=O)c1c(NC(C)=O)sc(/C(C)=N/Nc2ccc(C(=O)O)cc2)c1C,?,?,.,11µM,?
Cn1ccc(NC(=O)c2ccc(Cl)cc2)n1,?,.,.,/,/
O=C(NCc1ccco1)c1ccc2ccccc2c1,?,.,.,?,10µM
CCCCN1C(=S)NC[C@@H]1Cc1ccc(O)cc1,.,.,.,.,.
Cc1ccc(C)c(C(=O)c2ccccc2NC(=O)c2ccccn2)c1,.,7.3µM,?,.,.
O=C(CN1CCN(c2ccc(O)cc2)CC1)Nc1cc(S(=O)(=O)N2CCCC2)ccc1Cl,23µM,.,?,?,.
COc1cccc(Nc2nc(-c3sc(NC(=O)c4ccccc4)nc3C)cs2)c1,?,?,.[9.22 µM],.,?
COCCNC(=O)C(C)OC(=O)C1=Cc2ccccc2OC1 (stereo unspecified),.,.,.,.,.
CCOc1ccc(Nc2ccc(S(=O)(=O)N3CCN(C)CC3)cc2[N+](=O)[O-])cc1OCC,.,.,.,/,/
Nc1ncnc2c1nc(Cl)n2C1OC(CO)C(O)C1O (stereo unspecified),/,/,/,.,.
SMILES,ELG1 repair inh,MCF10A rereplic,SW480 rereplic,RORgamma inh,VP16 counter
CN(CC(=O)Nc1ccccc1Br)C(=O)c1cc2c(s1)CCCCC2,?,?,.,/,/
Cc1ccc(C)n1-c1ccccc1N,.,/,/,14µM,13µM
Cc1cccc(N2CCN(C(=O)c3nn(C)c4c3CS(=O)(=O)c3ccccc3-4)CC2)c1C,.,?,?,.,.
CCCn1nc([N+](=O)[O-])c(C(C#N)c2nc3ccccc3s2)c(Cl)c1=O (stereo unspecified),18µM,?,1.3µM,.,?
CC1(C)NC(=O)N(c2ccc([N+](=O)[O-])c(C(F)(F)F)c2)C1=O,.,.,.,?,15.8µM!
Cc1cc(Cl)ccc1NC(=S)NCCc1ccc(Cl)cc1,.,.,?,6.3µM,5µM
CCCCCCCCn1ccc(=N)cc1,0.731µM,.,.,?,7.08µM

# Screens (PubChem BioAssay)
